Assay results taken from the supplement of paper PMC11732987, “Enantioselective OTUD7B fragment discovery through chemoproteomics screening and high-throughput optimisation” (Communications Chemistry, 2025).

Legend:
Test in all cases: log2 ratio of Biotin-Ahx-Ub-VS probe labelling (fragment/DMSO); higher = less target engagement (more negative = stronger competition), active = hit call of the paper (q ≤ 0.05, log2 ratio ≤ -1)
Conditions in all cases: compound concentration: 200 uM; treatment time: 3 h
OTUD6B = biological target: T1, OTUD6B (UniProt Q8N6M0)
T1 sequence (whole entry): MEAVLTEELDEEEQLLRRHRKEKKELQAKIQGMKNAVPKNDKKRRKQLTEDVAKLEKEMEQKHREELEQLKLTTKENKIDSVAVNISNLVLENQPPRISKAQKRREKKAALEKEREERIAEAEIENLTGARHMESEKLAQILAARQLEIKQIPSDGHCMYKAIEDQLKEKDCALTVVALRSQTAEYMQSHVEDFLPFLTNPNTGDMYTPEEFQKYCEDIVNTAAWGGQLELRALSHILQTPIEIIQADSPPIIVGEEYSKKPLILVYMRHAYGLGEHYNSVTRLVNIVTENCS
Summary of the method: (§1)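 Using Biotin-Ahx-Ub-VS at 0.5 µM final for 1 h, DUBs were labelled in HEK293T lysate (495 µg per sample) that had first been treated in triplicate with fragment at 200 µM or vehicle for 3 h. NeutrAvidin enrichment, LysC and trypsin digestion and diaPASEF LC-MS/MS followed. Spectronaut label-free quantities were global-median-normalised. Values are average log2 fragment/vehicle ratios by unpaired t-test, using proteins with ≥2 unique peptides.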

OTUD7B = biological target: T2, OTUD7B (UniProt Q6GQQ9)
T2 sequence (whole entry): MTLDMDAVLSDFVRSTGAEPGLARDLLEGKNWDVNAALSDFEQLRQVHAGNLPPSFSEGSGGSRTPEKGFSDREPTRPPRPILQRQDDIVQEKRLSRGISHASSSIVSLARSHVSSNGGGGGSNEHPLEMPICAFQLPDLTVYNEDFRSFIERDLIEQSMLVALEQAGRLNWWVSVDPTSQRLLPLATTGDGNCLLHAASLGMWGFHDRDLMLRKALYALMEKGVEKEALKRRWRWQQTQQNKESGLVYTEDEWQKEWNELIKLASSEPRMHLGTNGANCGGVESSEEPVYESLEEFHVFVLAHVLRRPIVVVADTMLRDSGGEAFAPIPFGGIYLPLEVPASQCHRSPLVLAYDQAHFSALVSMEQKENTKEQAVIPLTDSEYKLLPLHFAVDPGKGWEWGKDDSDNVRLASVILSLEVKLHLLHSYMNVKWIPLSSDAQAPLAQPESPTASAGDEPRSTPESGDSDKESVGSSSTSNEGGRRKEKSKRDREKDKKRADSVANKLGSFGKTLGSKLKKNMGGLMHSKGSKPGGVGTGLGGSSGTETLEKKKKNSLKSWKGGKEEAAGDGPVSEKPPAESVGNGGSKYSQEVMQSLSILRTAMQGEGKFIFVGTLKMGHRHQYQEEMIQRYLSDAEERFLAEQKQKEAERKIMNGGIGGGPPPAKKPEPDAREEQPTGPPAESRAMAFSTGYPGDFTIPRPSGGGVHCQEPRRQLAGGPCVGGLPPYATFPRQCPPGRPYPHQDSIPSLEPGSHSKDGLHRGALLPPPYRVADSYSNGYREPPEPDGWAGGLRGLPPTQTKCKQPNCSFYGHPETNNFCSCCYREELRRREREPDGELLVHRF
Summary of the method: as §1

PRPF8 = PRPF8 (UniProt Q6P2Q9)
Summary of the method: as §1

PSMD7 = biological target: T3, PSMD7 (UniProt P51665)
T3 sequence (whole entry): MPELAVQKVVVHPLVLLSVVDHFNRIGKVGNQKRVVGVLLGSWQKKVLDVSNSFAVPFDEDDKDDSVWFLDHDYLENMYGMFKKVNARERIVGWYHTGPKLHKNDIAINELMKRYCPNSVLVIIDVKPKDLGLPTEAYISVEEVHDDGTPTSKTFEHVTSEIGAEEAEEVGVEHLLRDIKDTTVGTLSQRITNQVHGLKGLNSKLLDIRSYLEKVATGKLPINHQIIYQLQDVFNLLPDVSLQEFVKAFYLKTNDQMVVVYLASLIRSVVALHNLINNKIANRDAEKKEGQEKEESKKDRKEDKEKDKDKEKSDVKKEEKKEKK
Summary of the method: as §1

UCHL1 = UCHL1 (UniProt P09936)
Summary of the method: as §1

UCHL3 = biological target: T4, UCHL3 (UniProt P15374)
T4 sequence (whole entry): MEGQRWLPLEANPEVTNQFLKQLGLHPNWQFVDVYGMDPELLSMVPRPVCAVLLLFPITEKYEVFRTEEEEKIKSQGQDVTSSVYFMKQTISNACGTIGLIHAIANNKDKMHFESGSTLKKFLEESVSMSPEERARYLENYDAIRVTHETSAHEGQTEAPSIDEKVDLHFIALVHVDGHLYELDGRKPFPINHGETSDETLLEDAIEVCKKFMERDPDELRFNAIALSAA
Summary of the method: as §1

UCHL5 = biological target: T5, UCHL5 (UniProt Q9Y5K5)
T5 sequence (whole entry): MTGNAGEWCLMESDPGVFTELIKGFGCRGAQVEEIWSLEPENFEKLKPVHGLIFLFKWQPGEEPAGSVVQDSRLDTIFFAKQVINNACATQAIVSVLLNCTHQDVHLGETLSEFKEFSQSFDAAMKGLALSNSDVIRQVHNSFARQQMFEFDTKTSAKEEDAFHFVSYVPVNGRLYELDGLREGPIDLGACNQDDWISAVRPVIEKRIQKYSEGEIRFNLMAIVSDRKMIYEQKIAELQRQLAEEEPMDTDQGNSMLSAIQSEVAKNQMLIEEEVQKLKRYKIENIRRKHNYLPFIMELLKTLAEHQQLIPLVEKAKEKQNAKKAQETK
Summary of the method: as §1

USP10 = USP10 (UniProt Q14694)
Summary of the method: as §1

USP15 = biological target: T6, USP15 (UniProt Q9Y4E8)
T6 sequence (whole entry): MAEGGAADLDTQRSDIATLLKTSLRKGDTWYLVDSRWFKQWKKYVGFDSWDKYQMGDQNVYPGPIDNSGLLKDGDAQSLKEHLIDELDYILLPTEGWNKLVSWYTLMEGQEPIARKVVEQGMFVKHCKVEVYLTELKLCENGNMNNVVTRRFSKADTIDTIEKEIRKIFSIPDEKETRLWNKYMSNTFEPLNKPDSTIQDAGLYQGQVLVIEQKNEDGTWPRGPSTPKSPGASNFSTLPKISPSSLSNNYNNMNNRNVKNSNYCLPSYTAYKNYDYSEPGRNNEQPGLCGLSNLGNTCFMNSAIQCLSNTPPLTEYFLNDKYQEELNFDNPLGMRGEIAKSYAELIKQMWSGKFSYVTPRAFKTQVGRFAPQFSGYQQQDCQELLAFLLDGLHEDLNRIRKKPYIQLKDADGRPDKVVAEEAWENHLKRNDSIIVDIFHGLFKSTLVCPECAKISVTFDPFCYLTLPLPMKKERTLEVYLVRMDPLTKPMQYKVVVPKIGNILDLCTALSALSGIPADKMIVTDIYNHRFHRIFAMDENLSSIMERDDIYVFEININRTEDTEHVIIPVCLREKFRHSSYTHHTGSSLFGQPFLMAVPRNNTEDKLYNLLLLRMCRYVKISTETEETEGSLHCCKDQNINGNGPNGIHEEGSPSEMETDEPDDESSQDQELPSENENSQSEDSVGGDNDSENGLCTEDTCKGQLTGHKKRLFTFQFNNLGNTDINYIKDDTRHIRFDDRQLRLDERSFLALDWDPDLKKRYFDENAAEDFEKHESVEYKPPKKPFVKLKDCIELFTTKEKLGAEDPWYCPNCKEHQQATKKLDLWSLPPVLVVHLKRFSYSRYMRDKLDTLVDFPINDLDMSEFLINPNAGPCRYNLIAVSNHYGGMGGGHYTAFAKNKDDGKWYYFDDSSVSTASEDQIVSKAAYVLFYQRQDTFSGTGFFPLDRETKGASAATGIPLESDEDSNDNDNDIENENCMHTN
Summary of the method: as §1

USP16 = USP16 (UniProt Q9Y5T5)
Summary of the method: as §1

Measured: log2 ratio of Biotin-Ahx-Ub-VS probe labelling

USP16, sequence (Q9Y5T5 whole entry, looked up): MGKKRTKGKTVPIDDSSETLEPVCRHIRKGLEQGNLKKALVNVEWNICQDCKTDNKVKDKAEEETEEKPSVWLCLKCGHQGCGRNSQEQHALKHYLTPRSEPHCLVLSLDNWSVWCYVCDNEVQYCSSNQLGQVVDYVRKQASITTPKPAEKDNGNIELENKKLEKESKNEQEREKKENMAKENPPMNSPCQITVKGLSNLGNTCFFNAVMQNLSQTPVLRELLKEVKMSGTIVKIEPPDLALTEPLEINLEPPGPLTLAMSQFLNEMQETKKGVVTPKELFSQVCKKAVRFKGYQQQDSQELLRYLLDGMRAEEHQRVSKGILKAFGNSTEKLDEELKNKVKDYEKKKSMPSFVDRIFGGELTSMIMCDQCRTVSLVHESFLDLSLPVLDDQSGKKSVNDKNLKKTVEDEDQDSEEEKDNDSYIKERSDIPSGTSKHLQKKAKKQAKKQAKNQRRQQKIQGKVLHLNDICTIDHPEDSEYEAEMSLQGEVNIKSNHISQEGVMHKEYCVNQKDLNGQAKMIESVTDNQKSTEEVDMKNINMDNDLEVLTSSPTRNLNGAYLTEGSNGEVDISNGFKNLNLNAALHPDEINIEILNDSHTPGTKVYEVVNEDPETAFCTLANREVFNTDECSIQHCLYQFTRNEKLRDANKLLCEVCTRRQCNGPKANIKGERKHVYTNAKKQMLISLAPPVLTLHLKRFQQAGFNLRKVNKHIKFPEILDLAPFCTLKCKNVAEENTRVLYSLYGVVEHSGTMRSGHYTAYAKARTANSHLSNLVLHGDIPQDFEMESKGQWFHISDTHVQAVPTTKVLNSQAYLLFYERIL
UCHL1, sequence (P09936 whole entry, looked up): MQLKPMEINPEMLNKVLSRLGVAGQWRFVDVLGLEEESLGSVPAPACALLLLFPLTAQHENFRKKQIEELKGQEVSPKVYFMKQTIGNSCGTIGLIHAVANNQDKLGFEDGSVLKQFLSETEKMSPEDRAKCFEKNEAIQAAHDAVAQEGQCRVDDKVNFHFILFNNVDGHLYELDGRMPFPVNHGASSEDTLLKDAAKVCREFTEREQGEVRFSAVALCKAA
USP10, sequence (Q14694 whole entry): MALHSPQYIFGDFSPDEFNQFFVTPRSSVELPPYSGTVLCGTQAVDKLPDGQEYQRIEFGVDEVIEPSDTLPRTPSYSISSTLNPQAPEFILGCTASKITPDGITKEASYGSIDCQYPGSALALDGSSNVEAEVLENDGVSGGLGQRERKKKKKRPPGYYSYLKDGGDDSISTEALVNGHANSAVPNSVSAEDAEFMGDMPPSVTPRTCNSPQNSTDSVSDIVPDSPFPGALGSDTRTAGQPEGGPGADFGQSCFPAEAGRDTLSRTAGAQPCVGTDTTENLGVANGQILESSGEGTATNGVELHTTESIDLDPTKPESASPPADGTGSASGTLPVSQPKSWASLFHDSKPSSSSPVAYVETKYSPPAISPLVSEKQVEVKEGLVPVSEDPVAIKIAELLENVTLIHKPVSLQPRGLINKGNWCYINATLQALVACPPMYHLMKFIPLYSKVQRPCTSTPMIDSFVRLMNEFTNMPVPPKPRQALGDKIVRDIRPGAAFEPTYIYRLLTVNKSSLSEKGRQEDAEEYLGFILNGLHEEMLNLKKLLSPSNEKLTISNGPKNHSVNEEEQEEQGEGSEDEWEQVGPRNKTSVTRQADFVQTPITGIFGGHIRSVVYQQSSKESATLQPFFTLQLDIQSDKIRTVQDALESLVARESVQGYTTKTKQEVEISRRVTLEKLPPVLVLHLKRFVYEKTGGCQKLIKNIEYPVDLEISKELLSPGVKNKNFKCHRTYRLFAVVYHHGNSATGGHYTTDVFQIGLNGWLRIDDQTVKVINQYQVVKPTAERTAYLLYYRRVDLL

O=C(CCl)N1c2ccccc2NC(=O)C12CCCC2
inactive: OTUD6B -0.0738 | OTUD7B -0.0903 | PRPF8 -0.16 | PSMD7 0.0949 | UCHL1 -0.493 | UCHL3 0.749 | UCHL5 -0.148 | USP10 -0.393 | USP15 0.113 | USP16 0.103
